Source: PubChem BioAssay AID1159580 (chemical genetic matrix, 2015)
About 2,000 (36%) of roughly 5,500 compounds were called active. About 18% were inconclusive and are not listed. Cut-off read from the data, not from the text of the source: active = normalized growth mostly below about 0.91 (no sharp cut-off); inconclusive = no clear call, values can overlap the other calls; inactive = mostly above about 0.92. The list shows a part of the results.

Experiment: chemical genetic growth profiling, strain panel (AID 1159580);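 note: tested at 20 µM; growth read once vehicle control cultures reached saturation at 30 °C; 1 = growth at the plate median or of vehicle wells; lower values mean less growth of the strain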
Conditions: S. cerevisiae deletion strains, growth OD

Measured: normalized growth

O=C(NC(Cc1cc(=O)[nH]c2ccccc12)C(=O)O)c1ccc(Cl)cc1 (stereo unspecified)
inactive: locus YAL021C, strain ccr4, stronger effect = lower value 1.01 | locus YAL026C, strain drs2, stronger effect = lower value 1 | locus YAL030W, strain snc1, stronger effect = lower value 1 | locus YBL061C, strain skt5, stronger effect = lower value 1 | locus YBR009C, strain hhf1, stronger effect = lower value 1.01 | locus YBR023C, strain chs3, stronger effect = lower value 1.01 | locus YBR171W, strain sec66, stronger effect = lower value 0.992 | locus YBR231C, strain swc5, stronger effect = lower value 0.994 | locus YBR279W, strain paf1, stronger effect = lower value 0.997 | locus YCL011C, strain gbp2, stronger effect = lower value 1 | locus YCL016C, strain dcc1, stronger effect = lower value 0.994 | locus YCL061C, strain MRC1, stronger effect = lower value 0.994 | locus YCL069W, strain vba3, stronger effect = lower value 1 | locus YCR088W, strain abp1, stronger effect = lower value 0.994 | locus YDL005C, strain med2, stronger effect = lower value 1 | locus YDL040C, strain nat1, stronger effect = lower value 1 | locus YDR001C, strain nth1, stronger effect = lower value 0.997 | locus YDR069C, strain doa4, stronger effect = lower value 1 | locus YDR137W, strain rgp1, stronger effect = lower value 0.969 | locus YDR159W, strain sac3, stronger effect = lower value 1.01 | locus YDR195W, strain ref2 0.972 | locus YDR297W, strain sur2, stronger effect = lower value 1.01 | locus YDR334W, strain swr1, stronger effect = lower value 1.02 | locus YDR335W, strain msn5, stronger effect = lower value 1 | locus YDR392W, strain spt3, stronger effect = lower value 1.03 | locus YEL003W, strain gim4, stronger effect = lower value 0.998 | locus YEL037C, strain rad23, stronger effect = lower value 0.982 | locus YEL061C, strain CIN8 (second series), stronger effect = lower value 1 | locus YER015W, strain faa2, stronger effect = lower value 1.01 | locus YER016W, strain bim1, stronger effect = lower value 1 | locus YER111C, strain swi4, stronger effect = lower value 0.999 | locus YER155C, strain BEM2 (second series), stronger effect = lower value 1 | locus YFR010W, strain ubp6, stronger effect = lower value 0.995 | locus YGL167C, strain pmr1, stronger effect = lower value 1.01 | locus YGL173C, strain kem1, stronger effect = lower value 1.01 | locus YGL227W, strain vid30, stronger effect = lower value 1 | locus YGL240W, strain doc1, stronger effect = lower value 0.998 | locus YGL253W, strain hxk2, stronger effect = lower value 1 | locus YHR013C, strain ard1, stronger effect = lower value 1 | locus YHR027C, strain rpn1, stronger effect = lower value 0.996 | locus YHR030C, strain SLT2, stronger effect = lower value 0.993 | locus YHR079C, strain IRE1, stronger effect = lower value 0.99 | locus YHR142W, strain chs7, stronger effect = lower value 0.986 | locus YJL092W, strain hpr5, stronger effect = lower value 0.998 | locus YJL095W, strain BCK1 (second series), stronger effect = lower value 0.997 | locus YJL095W, strain BCK1, stronger effect = lower value 0.988 | locus YJL115W, strain asf1, stronger effect = lower value 1 | locus YJL129C, strain trk1, stronger effect = lower value 1 | locus YJL154C, strain vps35, stronger effect = lower value 1 | locus YJL164C, strain tpk1, stronger effect = lower value 1 | locus YJL166W, strain qcr8, stronger effect = lower value 0.995 | locus YJR066W, strain TOR1, stronger effect = lower value 0.913 | locus YKL160W, strain elf1, stronger effect = lower value 0.998 | locus YKR026C, strain gcn3, stronger effect = lower value 0.994 | locus YKR091W, strain srl3, stronger effect = lower value 1 | locus YLL001W, strain dnm1, stronger effect = lower value 0.997 | locus YLL026W, stronger effect = lower value 1 | locus YLL041C, strain sdh2, stronger effect = lower value 0.997 | locus YLR027C, strain aat2, stronger effect = lower value 0.994 | locus YLR113W, strain HOG1, stronger effect = lower value 0.995 | locus YLR221C, strain rsa3, stronger effect = lower value 0.999 | locus YLR258W, strain gsy2, stronger effect = lower value 1 | locus YLR262C, strain YPT6 (second series), stronger effect = lower value 1 | locus YLR320W, strain mms22, stronger effect = lower value 0.996 | locus YLR342W, strain FKS1, stronger effect = lower value 0.991 | locus YLR357W, strain rsc2, stronger effect = lower value 0.993 | locus YLR370C, strain arc18, stronger effect = lower value 1 | locus YLR384C, strain iki3, stronger effect = lower value 0.998 | locus YML120C, strain ndi1, stronger effect = lower value 1 | locus YMR058W, strain fet3, stronger effect = lower value 1.01 | locus YMR125W, strain sto1, stronger effect = lower value 1.01 | locus YMR129W, stronger effect = lower value 0.983 | locus YMR205C, strain PFK2, stronger effect = lower value 0.997 | locus YMR231W, strain pep5, stronger effect = lower value 1.01 | locus YNL071W, strain lat1, stronger effect = lower value 1.01 | locus YNL183C, strain NPR1, stronger effect = lower value 0.934 | locus YNL209W, strain ssb2, stronger effect = lower value 1 | locus YNL248C, strain rpa49, stronger effect = lower value 0.994 | locus YNL322C, strain KRE1 (second series), stronger effect = lower value 0.992 | locus YNR049C, strain mso1, stronger effect = lower value 0.986 | locus YOR001W, strain rrp6, stronger effect = lower value 0.988 | locus YOR070C, strain gyp1, stronger effect = lower value 1.01 | locus YOR080W, strain dia2, stronger effect = lower value 0.998 | locus YOR083W, strain WHI5, stronger effect = lower value 1 | locus YOR106W, strain vam3, stronger effect = lower value 0.993 | locus YOR231W, strain MKK1, stronger effect = lower value 0.988 | locus YOR265W, strain rbl2, stronger effect = lower value 1 | locus YOR270C, strain vph1, stronger effect = lower value 1.03 | locus YOR290C, strain snf2, stronger effect = lower value 1.01 | locus YPL051W, strain arl3, stronger effect = lower value 1.01 | locus YPL078C, strain atp4, stronger effect = lower value 0.999 | locus YPL106C, strain sse1, stronger effect = lower value 1.01 | locus YPL240C, strain hsp82, stronger effect = lower value 0.982 | locus YPL256C, strain CLN2, stronger effect = lower value 1.01

Brc1c(NC2=NCCN2)ccc2nccnc12
inactive: locus YAL040C, strain CLN3, stronger effect = lower value 1.01 | locus YCL061C, strain MRC1 (second series), stronger effect = lower value 1 | locus YDR363W, strain ESC2, stronger effect = lower value 1 | locus YER002W, strain NOP16, stronger effect = lower value 1.01 | locus YGR229C, strain SMI1, stronger effect = lower value 1.01 | locus YMR307W, strain GAS1, stronger effect = lower value 0.994 | locus YNL175C, strain NOP13, stronger effect = lower value 0.989 | locus YNL197C, strain WHI3, stronger effect = lower value 0.981 | locus YNL224C, strain SQS1, stronger effect = lower value 0.994 | locus YNL322C, strain KRE1, stronger effect = lower value 1 | locus YOR083W, strain WHI5 (second series), stronger effect = lower value 1 | locus YPL241C, strain CIN2, stronger effect = lower value 1
